Hits are enriched below; roughly 10% of the tested compounds scored in any of these assays.
SW480 rereplic: induces DNA re-replication in SW480 colon adenocarcinoma cells; actives 1.8% (n = 340,000); AID 624297; Potency, µM (titrated, usually from 46.1 µM), for inactives: top-dose re-replication activation, usual class: activators; SW480 DNA re-replication, Hoechst DNA content imaging, 48 h; further: % of control where 0% means no effect; nearly all actives have a fitted effect of over 55% in size
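Hoechst fluorescence of nuclei (405 nm excitation, 500-530 nm emission) measured by plate-scanning imager after 48 hr compound exposure at 37 C; re-replication scored as increased number of nuclei with elevated intensity.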
RORg inh: inhibitors of mouse ROR gamma transcriptional activity; P51450; Drosophila S2 Gal4-RORgamma UAS-luciferase reporter, 20 h; Potency, µM (titrated, usually from 53.6 µM), without a hit: top-dose activity change, negative = inhibition, most hits filed as inhibitors; actives 5.4% (n = 310,000); AID 2551; further: on the % scale 0 is the no-effect control and ±100 the full control effect; nearly all actives have a fitted effect of over 60% in size
Target sequence (P51450 whole entry, looked up, the tested form may be a part): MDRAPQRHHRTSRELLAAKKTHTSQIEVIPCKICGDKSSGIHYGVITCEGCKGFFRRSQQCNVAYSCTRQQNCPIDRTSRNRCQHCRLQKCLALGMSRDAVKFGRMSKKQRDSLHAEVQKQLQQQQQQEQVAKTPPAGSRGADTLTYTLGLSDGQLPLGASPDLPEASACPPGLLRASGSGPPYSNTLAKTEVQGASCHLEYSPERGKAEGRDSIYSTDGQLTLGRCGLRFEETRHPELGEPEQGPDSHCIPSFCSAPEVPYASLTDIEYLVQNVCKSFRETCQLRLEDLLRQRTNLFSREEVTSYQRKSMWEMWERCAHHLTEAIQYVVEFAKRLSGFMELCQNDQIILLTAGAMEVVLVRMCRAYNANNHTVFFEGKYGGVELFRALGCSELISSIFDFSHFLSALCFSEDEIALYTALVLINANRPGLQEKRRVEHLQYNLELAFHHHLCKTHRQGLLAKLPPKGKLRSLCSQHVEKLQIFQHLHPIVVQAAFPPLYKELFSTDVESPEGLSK
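Stably transfected Drosophila Schneider cells are the test system, with ROR gamma fused to Gal4 and luciferase under UAS control; luminescence is read after 20 hr of 700 uM copper sulfate induction at ambient temperature.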
KB-3-1 tox: KB-3-1 parental cell cytotoxicity. actives 1.4% (n = 400,000). AID 1347075. Potency, µM (doses to about 46.1 µM), usual class: cytotoxic. KB-3-1 viability, CellTiter-Glo ATP luminescence, 72 h; further: on the % scale 0 is the no-effect control and ±100 the full control effect; nearly all actives have a fitted effect of over 60% in size
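Parental KB-3-1 adenocarcinoma cells in phenol-red-free DMEM with 10% FBS were pin-treated with compounds at several concentrations, incubated 72 h at 37 °C, and viability read by CellTiter-Glo luminescence; concentration-effect curves were fitted after normalization.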
MCF10A rereplic: inducers of DNA re-replication in MCF 10A breast cells. MCF 10A DNA re-replication, Hoechst nuclear intensity, 48 h. Potency, µM (highest dose often 46.1 µM), for the others: at the highest dose activity, positive = re-replication, usual class: activators. actives 2.9% (n = 350,000). AID 624296; further: % of control where 0% means no effect; nearly all actives have a fitted effect of over 50% in size
Gal4-VP16 FLuc: counter-screen for ROR gamma inhibitors: Gal4-VP16 reporter | Drosophila S2 Gal4-VP16 UAS-luciferase, luminescence, 20 h | Potency, µM (titrated, usually from 53.6 µM), without a hit: at the highest dose activity, negative = inhibition, most hits filed as inhibitors | actives 3.5% (n = 310,000) | AID 2546;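 further: Gal4-VP16 expression switched on by copper sulfate through the metallothionein promoter; on the % scale 0 is the no-effect control and ±100 the full control effect; nearly all actives have a fitted effect of over 50% in size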
KB-V1 cytotox: kills drug-selected multidrug resistant KB-V1 cells; actives 3.4% (n = 400,000); Potency, µM (highest dose often 46.1 µM), most hits filed as cytotoxic; AID 1347076; KB-V1 MDR cells viability, CellTiter-Glo, 72 h; further: on the % scale 0 is the no-effect control and ±100 the full control effect; nearly all actives have a fitted effect of over 60% in size
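Following 72 h at 37 degrees C with compound, KB-V1 cell viability was read by CellTiter-Glo luminescence, medium being phenol-red-free DMEM plus 10% FBS; concentration-response parameters came from normalized, curve-fitted qHTS data.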
Starred values were filed as active, the others as inactive. The call rests on the fitted dose curve; in most records, active means well fitted curve in the direction sought with a large enough effect; inconclusive means small, poorly fitted or top-dose-only effect, or another doubt; inactive means no such curve, though single readings can be large; an effect the other way counts as inactive or inconclusive. Potency means the concentration at half of the fitted maximal effect.

N=c1c(C(=O)NCCc2ccccc2)cc2c(=O)n3ccccc3nc2n1CC1CCCO1 (configuration not stated) was read as SW480 rereplic 2.6µM*, RORg inh 33%, KB-3-1 tox inactive, MCF10A rereplic 18µM*, Gal4-VP16 FLuc -1% and KB-V1 cytotox inactive.
`O=C(N/N=C/c1ccc([N+](=O)[O-])s1)c1ccccc1Br` gave SW480 rereplic 10µM*, RORg inh 1.8µM*, KB-3-1 tox inactive, MCF10A rereplic 3%, Gal4-VP16 FLuc 6.3µM* and KB-V1 cytotox inconclusive.
Screening Cc1ccn2c(-c3n[nH]c(=S)n3Cc3ccccc3)c(C)nc2c1 returned SW480 rereplic 3%, RORg inh -8%, KB-3-1 tox inactive, MCF10A rereplic inconclusive, Gal4-VP16 FLuc 0% and KB-V1 cytotox inactive.
Screening COc1cccc2sc(Nc3nc(-c4cc5ccccc5oc4=O)cs3)nc12 returned SW480 rereplic 5.2µM*, RORg inh inconclusive, KB-3-1 tox inconclusive, MCF10A rereplic 1.3µM*, Gal4-VP16 FLuc inconclusive and KB-V1 cytotox 8.2µM*.
COc1cccc(CNc2nc3cc(-c4ccsc4)sc3c(=O)n2C)c1OC was read as KB-3-1 tox 9.2µM* and KB-V1 cytotox 2.6µM*.
CCOC(=O)N1CCN(S(=O)(=O)c2ccc(C(=O)Nc3nnc(C)o3)cc2)CC1 was read as SW480 rereplic -1%, RORg inh inconclusive, KB-3-1 tox inactive, MCF10A rereplic -5%, Gal4-VP16 FLuc inconclusive and KB-V1 cytotox inactive.
Screening c1cncc(-c2csc(-c3cccnc3)n2)c1 returned SW480 rereplic 1%, RORg inh -7%, KB-3-1 tox inactive, MCF10A rereplic 3%, Gal4-VP16 FLuc -1% and KB-V1 cytotox inactive.
COc1ccccc1NC(=O)CN(c1ccccc1)S(=O)(=O)c1ccccc1 was read as SW480 rereplic 8%, RORg inh 0%, KB-3-1 tox inactive, MCF10A rereplic 24%, Gal4-VP16 FLuc 3% and KB-V1 cytotox inconclusive.
`COCCNC(=O)/C(C#N)=C/c1c(N2CCN(c3ccccc3)CC2)nc2c(C)cccn2c1=O` gave SW480 rereplic inconclusive, RORg inh 4%, KB-3-1 tox inactive, MCF10A rereplic 22%, Gal4-VP16 FLuc -9% and KB-V1 cytotox inactive.
For N#CC(=C(O)COC(=O)c1ccc2c(c1)OCCO2)c1nc2ccccc2[nH]1 the results were SW480 rereplic inconclusive, KB-3-1 tox inactive, MCF10A rereplic inconclusive and KB-V1 cytotox inactive.
COc1cccc(C(=O)Nc2nc(-c3nnn(-c4ccccc4C(F)(F)F)c3C)ns2)c1 was read as KB-3-1 tox inconclusive and KB-V1 cytotox inactive.
`Cc1[nH]n(-c2ccccc2)c(=S)c1C=Nc1cccc([N+](=O)[O-])c1` gave SW480 rereplic 15%, RORg inh 1.8µM*, KB-3-1 tox inactive, MCF10A rereplic inconclusive, Gal4-VP16 FLuc 7.1µM* and KB-V1 cytotox inactive.
For CC(C)CNC(=O)COC(=O)c1c2c(nc3ccccc13)CCC2 the results were SW480 rereplic 3%, RORg inh -17%, KB-3-1 tox inactive, MCF10A rereplic 1%, Gal4-VP16 FLuc inconclusive and KB-V1 cytotox inconclusive.
For Nc1nonc1-n1nnc(C(=O)N/N=C/c2ccccc2Cl)c1CSc1ccccc1 the results were SW480 rereplic -121%, RORg inh 36%, KB-3-1 tox inactive, MCF10A rereplic 16%, Gal4-VP16 FLuc -7% and KB-V1 cytotox inactive.
COc1cccc(-n2nnc3c(=O)n(Cc4ccc(Cl)cc4)cnc32)c1 was read as SW480 rereplic -7%, RORg inh 5%, KB-3-1 tox inactive, MCF10A rereplic 11%, Gal4-VP16 FLuc 3% and KB-V1 cytotox 15µM*.
CC[C@H](C)[C@H](NC(=O)[C@H](Cc1ccc(O)cc1)NC(=O)CNC(=O)[C@@H]1CCCN1C(=O)[C@H](CC(=O)O)NC(=O)[C@@H](N)CS)C(=O)NCC(=O)N[C@@H](CO)C(=O)N[C@@H](CCCN=C(N)N)C(N)=O was read as RORg inh 0% and Gal4-VP16 FLuc 1%.

From PubChem BioAssay
